# An excerpt weighted towards active compounds, which were near 4.4% of everything screened.
# p53ts 39C kill = cytotoxicity in p53ts cells at nonpermissive temperature; 130,000 tested, 1.5% active; Potency, µM (highest dose often 46.1 µM), inactives show top-dose activity change, negative = cell killing, most hits filed as cytotoxic; AID 902; H1299-p53A138V viability at 39C, ATP luminescence, 24 h; also: nearly all actives have a fitted effect of over 55% in size
# 12-hLO inh = inhibitors of human 12-lipoxygenase (ALOX12); AID 1452; Potency, µM (top dose mostly 57.1 µM), inactives show top-dose activity change, negative = inhibition, hits mostly inhibitors; purified 12-hLO, xylenol orange hydroperoxide absorbance; P18054; 150,000 tested, 0.12% active; also: nearly all actives have a fitted effect of over 55% in size
#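 Purified human 12hLO (150 nM), preincubated 15 min with compound, then 40 uM arachidonic acid for 30 min, room temperature, Hepes pH 7.0 with 0.01% Triton X-100. Hydroperoxide detected by ferrous iron/xylenol orange; 573/405 nm absorbance ratio gives reaction progress.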
# HPGD inh = HPGD (human) dehydrogenase inhibition. Potency, µM, inactives show top-dose activity change, negative = inhibition, actives largely listed as inhibitors. P15428. purified HPGD, NADH fluorescence kinetic, PGE2 substrate. 150,000 tested, 4.3% active; active = well fitted inhibition curve with a large enough effect, not every such curve was filed as active; inconclusive = small, poorly fitted or top-dose-only effect, or another doubt; inactive = no such curve, though single readings can be large or run the other way
# Target sequence (P15428 whole entry, looked up): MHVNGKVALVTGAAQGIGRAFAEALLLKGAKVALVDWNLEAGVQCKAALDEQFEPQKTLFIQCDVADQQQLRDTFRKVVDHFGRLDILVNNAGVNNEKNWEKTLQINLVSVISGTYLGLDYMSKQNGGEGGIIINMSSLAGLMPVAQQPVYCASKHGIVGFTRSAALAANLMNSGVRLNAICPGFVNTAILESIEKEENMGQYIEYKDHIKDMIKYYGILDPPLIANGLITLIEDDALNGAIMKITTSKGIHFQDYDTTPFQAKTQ
#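 20 nM HPGD preincubated 15 min at room temperature with compound in 50 mM Tris-HCl pH 8, 0.01% Tween 20. Started with 1 mM NAD+ and 30 uM prostaglandin E2; NADH fluorescence (360/450 nm) read 5 times over 30-s intervals, last minus first.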
# p53ts 32C kill = cytotoxicity in p53ts cells at permissive temperature. 130,000 tested, 0.93% active. H1299-p53A138V at 32C, ATP luminescence viability, 24 h. Potency, µM (highest dose often 46.1 µM), inactives show at the highest dose activity change, negative = cytotoxicity, usual class: cytotoxic;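 also: 0% = DMSO and -100% = full killing by reference compound; nearly all actives have a fitted effect of over 55% in size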
#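 H1299-p53 A138V cells (temperature-sensitive p53) exposed 24 h to up to 46 uM compound at 32C, where p53 is wild-type in conformation. Viability read as ATP luminescence and normalised to DMSO and 100 uM tamoxifen. AC50 fitted with the Hill equation.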
# * marks the source's active call; other numbers are inactive results; ? = inconclusive; . = no result shown; [ ] = another dose, or the depositor's remark. Unless noted, calls follow the shape of the dose curve; as a rule, active = well fitted curve in the direction sought with a large enough effect; inconclusive = small, poorly fitted or top-dose-only effect, or another doubt; inactive = no such curve, though single readings can be large; an effect the other way counts as inactive or inconclusive. Unless noted, % is scaled to controls: 0 for no effect and ±100 for the full control effect; potency is read from the fitted curve at half-maximal effect.
SMILES,p53ts 39C kill,12-hLO inh,HPGD inh,p53ts 32C kill
C=CCn1c(N)c(C(=O)OCC)sc1=S,.,0%,-17%,.
COc1ccc(S(=O)(=O)/N=C2/NC(=O)/C(=C\c3cc(OC)c(OC)cc3[N+](=O)[O-])S2)cc1,.,-17%,5µM*,.
CCc1nn2c(=O)cc(COC(=O)c3ccccc3)nc2s1,-15%,.,.,-7%
COC(=O)c1ccccc1NC(=O)CSc1nnc(Cc2ccc(Cl)cc2)o1,7%,-1%,28µM*,4%
Cc1ccc(-c2cc(C(=O)NCC3CCCO3)no2)cc1 (stereo not drawn),?,2%,14µM*,?
O=c1c(O)cc(C2Oc3cc(O)cc(O)c3CC2O)cc2c(C3Oc4cc(O)cc(O)c4CC3O)cc(O)c(O)c12 (stereo not drawn),-20%,-10%,13µM*,-16%
COc1cccc(C2=CC(c3ccccc3F)n3c(nc4ccccc43)N2)c1 (stereo not drawn),10µM*,.,.,16µM*
Cc1sc2nc(SCC(=O)N3CCOCC3)[nH]c(=O)c2c1C,-3%,-7%,16µM*,-6%
Cc1ccc(NC(=O)N2CCc3c([nH]c4ccccc34)C2c2ccccc2F)c(Cl)c1 (stereo not drawn),-10%,.,.,-4%
Nc1cc(N)nc(SCC(=O)N2CCCCC2)n1,-18%,4%,28µM*,-6%
Cc1ccc(SCCC(=O)NCC2CCCO2)cc1 (stereo not drawn),12%,-1%,16µM*,-3%
COc1ccc(CNC(=O)c2ccc3c(c2)N(Cc2cc(C)ccc2C)C(=O)CS3)cc1,21%,.,.,2%
Cc1c(Cl)cccc1NC(=S)NCC(C)C,.,-4%,-15%,.
Cc1cc(C(F)(F)F)c(C#N)c(SCC(=O)Nc2nc3ccccc3s2)n1,.,1%,-22%,.
Cc1cc(C)c2sc(N3CCN(C(=O)C4CC4)CC3)nc2c1,7.9µM*,.,.,?
N#CC1=C(N)OC(c2ccccc2)=C(C#N)C1c1ccc2c(c1)OCO2 (stereo not drawn),12%,-25%,14µM*,6%
COc1ccc(NC(=O)c2ccc(-c3ccc(-c4noc(C)n4)cc3C)cc2)cc1OCCN(C)C,7.9µM*,4%,?,25µM*
OCCN1CCN(C(=S)c2ccc(Cl)cc2)CC1,8%,-2%,16µM*,6%
Cc1ccccc1NS(=O)(=O)c1cccc(-c2nnc(-c3ccccc3)o2)c1,-11%,-11%,?,1%
CCOC(=O)c1c(NC(=O)c2cc(-c3ccc(O)cc3)on2)sc(C(C)=O)c1C,.,-2%,18µM*,.
C=CCNC(=O)c1c(-c2c(F)cccc2Cl)noc1C,.,3%,-3%,.
Cc1ccc(C)c(-n2nnnc2Sc2nnnn2-c2ccccc2)c1,10µM*,-2%,-7%,-14%
Cc1ccc(S(=O)(=O)N(C)CC(=O)OCc2nnc(-c3ccccc3)o2)cc1,1%,3%,25µM*,-3%
Cc1cccc(CC(=O)N2CC(=O)Nc3ccc(Br)cc3C2c2ccc(F)cc2)c1 (stereo not drawn),-8%,.,.,4%
CC(C)c1ccc(/C=C2\C=C(c3ccc4ccccc4c3)OC2=O)cc1,0%[9.22 µM],-7%[11.4 µM],-8%,-5%[9.22 µM]
SMILES,p53ts 39C kill,12-hLO inh,HPGD inh,p53ts 32C kill
CCn1nnnc1-c1ccc(OC)c(S(=O)(=O)NCc2ccccc2)c1,9%,13%,20µM*,3%
CCOc1cc(/C=N/Nc2ccccc2Cl)ccc1OCC(=O)O,.,-18%,-21%,.
CC1CCN(S(=O)(=O)c2ccc(Oc3ccc([N+](=O)[O-])cc3)cc2)CC1,.,0%,0%,.
CC1CC(C)CN(C(=O)c2ccncc2)C1 (stereo not drawn),.,-6%,-12%,.
COc1ccc(-c2nc(SCCOc3ccccc3Cl)n3[nH]c(=O)cc3n2)cc1,-16%,.,.,7%
Cc1ccc(C(=O)N2CC(C)OC(C)C2)c(Cl)c1 (stereo not drawn),.,5%,16µM*,.
O=C(Nc1ccc2c(c1)Cc1ccccc1-2)c1ccncc1,.,0%,-19%,.
CCCCNC(=O)c1ccccc1Cl,.,2%,8.9µM*,.
CCCN1C2=C(C(=O)CC(C)(C)C2)C(c2ccc(F)cc2)C2=C1c1ccccc1C2=O (stereo not drawn),.,0%,35µM*,.
CCCN(CCC)CC(O)Cn1cc(/C=C/C(=O)c2cccs2)c2ccccc21 (stereo not drawn),.,-3%,-2%,.
CN1C(=O)/C(=C/c2ccc(-c3ccccc3[N+](=O)[O-])o2)SC1=Nc1ccc(Cl)c(C(=O)O)c1,17%,-3%,14µM*,.
O=C(CSc1nnc(-c2ccco2)n1Cc1ccccc1)c1ccccc1,-12%,-10%,28µM*,15%
O=C(O)CCc1c2ccc(=O)c(O)c-2oc2c(O)c(O)ccc12,-3%[9.22 µM],-29%[11.4 µM],2.8µM*,-9%[9.22 µM]
CCCc1nc(SCc2ccc(Cl)cc2Cl)n[nH]1,.,-1%,16µM*,.
COC(=O)c1c(NC(C)=O)c2c3c(sc2n1Cc1cc(C)ccc1C)CCCC3,.,.,.,-1%
CCCSc1nnc(CSc2nc3nc(C)cc(C)n3n2)o1,.,5%,-12%,.
COC(=O)C(c1ccccc1Cl)N1CCc2sccc2C1 (stereo not drawn),3%,-4%[0.00818 µM],-10%,8%
CC(=O)c1c(C)oc2c(Br)cc(NS(=O)(=O)c3ccc(Br)cc3)cc12,-19%,.,.,15%
Cc1ccc(-n2c(N)c(C(=O)N3CCN(C)CC3)sc2=S)cc1,1%,1%,11µM*,3%
c1ccc(-c2n[nH]c3ccccc23)cc1,-11%,2%,14µM*,13%
C/C=C/c1ccc(OCCCCOc2ccccc2C(C)=O)c(OC)c1,.,-1%,14µM*,.
COc1ccc(NS(=O)(=O)c2ccc3c(c2)n(C)c(=O)n3C)cc1,.,1%,16µM*,.
CCc1c(C(=O)NC2CCCC2)csc1C,14%,-5%,14µM*,2%
Cn1c(-c2ccc3c(c2)OCO3)cnc1NCc1ccccc1,?,-2%,16µM*,-23%
CCCCn1c(-c2csc3c2CCCC3)n[nH]c1=S,.,?,16µM*,.
SMILES,p53ts 39C kill,12-hLO inh,HPGD inh,p53ts 32C kill
COCC(=O)Nc1ccccc1Br,.,-1%,-14%,.
O=C(C1CCN(S(=O)(=O)c2ccc(Br)s2)CC1)N1CCN(c2cccc(Cl)c2)CC1,-2%,.,.,-7%
NC(=O)c1cc[n+](CC2=C(C(=O)O)N3C(=O)[C@@H](NC(=O)[C@H](c4ccccc4)S(=O)(=O)[O-])[C@@H]3SC2)cc1,6%[20.6 µM],-7%[25.6 µM],-6%,0%[20.6 µM]
Cc1ccc(-n2c(SCC(=O)N3CCC(C)CC3)nc3c([nH]c4ccccc43)c2=O)cc1,2%,.,.,4%
Oc1ccc([C@@H]2CNCc3sccc32)cc1O,19%,6%,.,15%
COc1ccccc1Cn1cc(C(=O)c2ccc(Cl)cc2)c(=O)c2cc3c(cc21)OCCO3,?,.,.,-4%
Cc1nc2c3cc(F)ccc3n(Cc3ccc(F)cc3)c2s1,.,-1%,-16%,.
COCC(=O)N1CCc2nc(COc3ccccc3)c3c(c2C1)CO[C@@H](C)C3,.,5%[11.4 µM],-10%,.
O=C1CCc2cc(S(=O)(=O)NC(C(=O)Nc3ccc(F)cc3)c3ccccc3)ccc2N1 (stereo not drawn),1%,.,.,11%
COc1cc(C2CC(=O)N3CN(Cc4ccco4)CSC3=C2C#N)ccc1OCc1ccccc1 (stereo not drawn),-7%,-19%,25µM*,4%
CNC(=O)C1CCC(Cn2c(=O)c3sccc3n(CC(=O)NCc3cccc(OC)c3)c2=O)CC1 (stereo not drawn),-12%,.,.,-1%

# Source: PubChem BioAssay (National Center for Advancing Translational Sciences (NCATS))
